Common to all, as to test: DAPPL (digital affinity profiling via proximity ligation, sequencing); 10 mM Tris-HCl pH 7.5, 50 mM NaCl, 1 mM DTT, 4% glycerol, room temperature, 30 min; GST-TFs on glutathione beads, 16-mer random dsDNA library, 0.1% formaldehyde crosslink after washing; high values mean tight binding
Holding throughout (settings): protein: recombinant; tags: N-terminal GST; dsDNA, one strand shown

The target of one test is T1, GABPA (Homo sapiens, UniProt Q06546 1-454).
T1 sequence: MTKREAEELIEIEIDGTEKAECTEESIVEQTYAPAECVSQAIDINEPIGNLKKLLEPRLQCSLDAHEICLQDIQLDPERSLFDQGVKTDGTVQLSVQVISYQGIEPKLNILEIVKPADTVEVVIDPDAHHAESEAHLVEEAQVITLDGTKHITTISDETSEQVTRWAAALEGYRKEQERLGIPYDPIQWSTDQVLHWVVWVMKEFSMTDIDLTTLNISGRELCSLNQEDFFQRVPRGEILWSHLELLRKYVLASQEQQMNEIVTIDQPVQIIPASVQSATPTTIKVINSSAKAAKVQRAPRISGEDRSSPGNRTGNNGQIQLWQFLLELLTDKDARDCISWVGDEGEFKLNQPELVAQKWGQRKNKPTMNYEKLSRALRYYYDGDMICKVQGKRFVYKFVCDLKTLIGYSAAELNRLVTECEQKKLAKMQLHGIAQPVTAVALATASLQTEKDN
The method in brief:
(§1)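 Sequencing on an Illumina NextSeq500 followed washing, crosslinking with 0.1% formaldehyde, proximity ligation (BsaI/T4 ligase, 1 h, 37 °C) and PCR amplification of pools that had been incubated for 30 min at room temperature with 200 nmole of a random double-stranded 16-mer DNA library in Tris/NaCl/DTT/glycerol buffer. Each pool held DNA-barcoded human transcription factors, expressed in yeast as GST fusions and captured on glutathione beads, plus a tag-only sample. Binding signal is a hexamer's read frequency for a factor divided by its frequency in the tag-only sample.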

The target of the next test is T2, ELK3 (Homo sapiens, UniProt P41970 1-407).
T2 sequence: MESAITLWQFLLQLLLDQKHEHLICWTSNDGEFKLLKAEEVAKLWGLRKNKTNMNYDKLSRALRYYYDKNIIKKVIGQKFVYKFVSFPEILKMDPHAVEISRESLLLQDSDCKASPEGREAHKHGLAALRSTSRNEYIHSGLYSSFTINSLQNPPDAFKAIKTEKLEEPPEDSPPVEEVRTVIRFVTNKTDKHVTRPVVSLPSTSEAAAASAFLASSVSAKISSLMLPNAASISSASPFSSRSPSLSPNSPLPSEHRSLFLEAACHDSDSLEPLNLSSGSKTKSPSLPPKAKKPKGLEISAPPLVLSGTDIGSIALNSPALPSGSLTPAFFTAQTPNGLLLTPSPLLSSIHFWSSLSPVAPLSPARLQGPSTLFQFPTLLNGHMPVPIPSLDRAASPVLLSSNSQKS
In short, it runs like this:
as §1

The next test concerns the target ETV5 (Homo sapiens, UniProt P41161 1-510). The method in brief:
as §1

Another test addresses ETV1 (Homo sapiens, UniProt P50549 1-477). In short, it runs like this: as §1
The target in another test is T3, ERF (Homo sapiens, UniProt P50548 1-548).
T3 sequence: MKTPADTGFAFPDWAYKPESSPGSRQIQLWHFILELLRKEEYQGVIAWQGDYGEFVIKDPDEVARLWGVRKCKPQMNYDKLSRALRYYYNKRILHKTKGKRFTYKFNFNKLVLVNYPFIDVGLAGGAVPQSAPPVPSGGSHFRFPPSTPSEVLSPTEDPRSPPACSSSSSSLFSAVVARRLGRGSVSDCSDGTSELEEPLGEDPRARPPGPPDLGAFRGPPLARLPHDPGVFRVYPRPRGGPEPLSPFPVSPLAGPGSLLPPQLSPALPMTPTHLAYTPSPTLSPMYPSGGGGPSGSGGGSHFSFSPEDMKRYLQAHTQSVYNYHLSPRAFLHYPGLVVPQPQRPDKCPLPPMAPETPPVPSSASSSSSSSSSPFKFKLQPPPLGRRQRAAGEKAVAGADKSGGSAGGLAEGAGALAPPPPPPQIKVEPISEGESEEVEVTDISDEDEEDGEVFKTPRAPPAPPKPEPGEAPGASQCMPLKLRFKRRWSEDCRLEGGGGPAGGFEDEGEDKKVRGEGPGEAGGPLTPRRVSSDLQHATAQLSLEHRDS
The method in brief: as §1

Another test addresses T4, ETS2 (Homo sapiens, UniProt P15036 1-469).
T4 sequence: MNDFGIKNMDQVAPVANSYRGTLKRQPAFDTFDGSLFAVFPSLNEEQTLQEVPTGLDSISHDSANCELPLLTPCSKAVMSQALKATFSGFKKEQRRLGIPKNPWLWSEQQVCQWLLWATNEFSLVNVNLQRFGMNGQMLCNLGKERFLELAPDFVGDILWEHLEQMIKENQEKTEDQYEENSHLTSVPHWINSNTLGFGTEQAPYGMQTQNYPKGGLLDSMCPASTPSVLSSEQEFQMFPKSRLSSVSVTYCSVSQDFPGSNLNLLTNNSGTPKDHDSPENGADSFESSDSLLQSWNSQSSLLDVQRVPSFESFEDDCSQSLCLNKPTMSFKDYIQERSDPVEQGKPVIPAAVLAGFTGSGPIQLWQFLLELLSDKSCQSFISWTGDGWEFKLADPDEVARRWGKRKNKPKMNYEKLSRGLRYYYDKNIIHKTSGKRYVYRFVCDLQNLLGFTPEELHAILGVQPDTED
The method in brief:
as §1

The target of the next test is T5, ELK1 (Homo sapiens, UniProt P19419 1-428).
T5 sequence: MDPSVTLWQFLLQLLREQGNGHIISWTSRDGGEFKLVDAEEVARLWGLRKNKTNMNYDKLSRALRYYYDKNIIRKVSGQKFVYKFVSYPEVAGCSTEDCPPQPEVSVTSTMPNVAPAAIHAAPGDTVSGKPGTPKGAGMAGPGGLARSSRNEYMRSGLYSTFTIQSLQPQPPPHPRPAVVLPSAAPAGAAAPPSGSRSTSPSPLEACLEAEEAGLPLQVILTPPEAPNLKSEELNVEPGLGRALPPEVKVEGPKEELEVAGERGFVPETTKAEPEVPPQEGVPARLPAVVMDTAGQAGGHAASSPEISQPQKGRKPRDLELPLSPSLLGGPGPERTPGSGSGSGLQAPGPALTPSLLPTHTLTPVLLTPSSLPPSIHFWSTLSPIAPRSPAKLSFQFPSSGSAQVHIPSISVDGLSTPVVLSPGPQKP
In short, it runs like this: as §1

Another test addresses T6, ERG (Homo sapiens, UniProt P11308 1-479).
T6 sequence: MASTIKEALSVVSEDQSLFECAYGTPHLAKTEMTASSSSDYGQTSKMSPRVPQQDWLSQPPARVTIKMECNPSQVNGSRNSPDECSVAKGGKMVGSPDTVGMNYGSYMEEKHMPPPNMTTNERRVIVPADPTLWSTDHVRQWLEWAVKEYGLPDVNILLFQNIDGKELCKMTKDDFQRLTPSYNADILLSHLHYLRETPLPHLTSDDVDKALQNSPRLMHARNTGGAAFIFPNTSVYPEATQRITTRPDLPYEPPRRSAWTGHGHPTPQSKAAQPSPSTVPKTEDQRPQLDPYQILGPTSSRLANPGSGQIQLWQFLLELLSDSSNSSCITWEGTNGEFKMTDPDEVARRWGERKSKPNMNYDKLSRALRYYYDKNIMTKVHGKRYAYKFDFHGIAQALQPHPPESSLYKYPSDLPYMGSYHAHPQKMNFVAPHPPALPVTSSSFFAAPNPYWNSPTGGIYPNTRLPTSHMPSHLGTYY
The method in brief: as §1

The target of the next test is ELF1 (Homo sapiens, UniProt P32519 1-619). The method in brief: as §1
ELF1, sequence (P32519 whole entry): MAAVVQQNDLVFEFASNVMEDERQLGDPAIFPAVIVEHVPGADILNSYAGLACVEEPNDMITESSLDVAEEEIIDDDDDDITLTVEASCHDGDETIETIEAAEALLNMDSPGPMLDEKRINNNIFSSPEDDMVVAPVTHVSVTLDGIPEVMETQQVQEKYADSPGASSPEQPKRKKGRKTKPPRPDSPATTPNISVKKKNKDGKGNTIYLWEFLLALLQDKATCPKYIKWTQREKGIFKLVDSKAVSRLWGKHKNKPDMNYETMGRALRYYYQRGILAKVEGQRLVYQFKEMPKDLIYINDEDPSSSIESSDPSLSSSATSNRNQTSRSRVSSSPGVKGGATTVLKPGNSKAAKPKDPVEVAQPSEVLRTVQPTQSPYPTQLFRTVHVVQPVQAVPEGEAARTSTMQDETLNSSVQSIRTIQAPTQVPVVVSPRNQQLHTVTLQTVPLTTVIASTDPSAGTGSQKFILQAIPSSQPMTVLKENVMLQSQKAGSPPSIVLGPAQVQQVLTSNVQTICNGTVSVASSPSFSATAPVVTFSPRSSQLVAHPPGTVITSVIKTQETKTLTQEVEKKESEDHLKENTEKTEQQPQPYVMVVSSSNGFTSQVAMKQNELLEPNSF
Another test deals with T7, EHF (Homo sapiens, UniProt Q9NZC4 1-300).
T7 sequence: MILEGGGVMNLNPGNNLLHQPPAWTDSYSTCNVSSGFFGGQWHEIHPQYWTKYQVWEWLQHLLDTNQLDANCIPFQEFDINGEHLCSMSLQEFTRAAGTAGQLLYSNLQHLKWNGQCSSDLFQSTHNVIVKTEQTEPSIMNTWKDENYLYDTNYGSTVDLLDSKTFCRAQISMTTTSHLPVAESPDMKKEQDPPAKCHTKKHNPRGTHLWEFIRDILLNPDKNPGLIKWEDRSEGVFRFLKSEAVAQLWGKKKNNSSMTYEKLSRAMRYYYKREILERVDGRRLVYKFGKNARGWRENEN
In short, it runs like this: as §1

In a further test the target is SPIB (Homo sapiens, UniProt Q01892 1-262). In short, it runs like this:
as §1

A further test deals with T8, SPIC (Homo sapiens, UniProt Q8N5J4 1-248).
T8 sequence: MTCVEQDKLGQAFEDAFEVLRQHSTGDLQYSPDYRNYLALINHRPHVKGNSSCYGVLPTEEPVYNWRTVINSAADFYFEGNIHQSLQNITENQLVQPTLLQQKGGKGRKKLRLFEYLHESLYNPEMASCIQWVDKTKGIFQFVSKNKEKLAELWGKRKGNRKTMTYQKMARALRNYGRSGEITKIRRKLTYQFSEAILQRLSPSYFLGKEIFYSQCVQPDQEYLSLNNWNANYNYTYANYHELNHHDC
The method in brief:
as §1

For the next test, the target named is ELF4 (Homo sapiens, UniProt Q99607 1-663). The method in brief:
as §1

The target in the next test is T9, ELK4 (Homo sapiens, UniProt P28324-2 1-405).
T9 sequence: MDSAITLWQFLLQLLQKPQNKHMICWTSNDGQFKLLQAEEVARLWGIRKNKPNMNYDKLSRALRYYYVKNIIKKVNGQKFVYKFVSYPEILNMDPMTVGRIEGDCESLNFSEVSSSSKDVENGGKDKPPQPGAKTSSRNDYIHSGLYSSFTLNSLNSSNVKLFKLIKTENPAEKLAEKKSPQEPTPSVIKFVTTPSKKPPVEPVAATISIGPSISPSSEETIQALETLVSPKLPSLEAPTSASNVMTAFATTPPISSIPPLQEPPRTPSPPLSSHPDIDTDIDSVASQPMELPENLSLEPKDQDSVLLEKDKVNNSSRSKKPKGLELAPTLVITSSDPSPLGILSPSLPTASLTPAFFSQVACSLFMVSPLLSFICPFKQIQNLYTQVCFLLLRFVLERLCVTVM
In short, it runs like this:
as §1

A further test concerns the target T10, ELF3 (Homo sapiens, UniProt P78545 1-371).
T10 sequence: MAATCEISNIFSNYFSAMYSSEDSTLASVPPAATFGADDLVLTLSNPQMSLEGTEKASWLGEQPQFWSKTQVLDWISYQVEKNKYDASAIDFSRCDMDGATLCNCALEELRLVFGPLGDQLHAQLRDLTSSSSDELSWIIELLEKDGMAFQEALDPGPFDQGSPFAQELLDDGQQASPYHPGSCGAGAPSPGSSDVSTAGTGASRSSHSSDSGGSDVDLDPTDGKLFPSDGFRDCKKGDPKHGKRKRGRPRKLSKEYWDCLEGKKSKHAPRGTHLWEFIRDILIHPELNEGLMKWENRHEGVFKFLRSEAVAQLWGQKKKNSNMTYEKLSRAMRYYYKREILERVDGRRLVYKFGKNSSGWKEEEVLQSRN
In short, it runs like this: as §1

For a further test, the target named is T11, SPDEF (Homo sapiens, UniProt O95238 1-335).
T11 sequence: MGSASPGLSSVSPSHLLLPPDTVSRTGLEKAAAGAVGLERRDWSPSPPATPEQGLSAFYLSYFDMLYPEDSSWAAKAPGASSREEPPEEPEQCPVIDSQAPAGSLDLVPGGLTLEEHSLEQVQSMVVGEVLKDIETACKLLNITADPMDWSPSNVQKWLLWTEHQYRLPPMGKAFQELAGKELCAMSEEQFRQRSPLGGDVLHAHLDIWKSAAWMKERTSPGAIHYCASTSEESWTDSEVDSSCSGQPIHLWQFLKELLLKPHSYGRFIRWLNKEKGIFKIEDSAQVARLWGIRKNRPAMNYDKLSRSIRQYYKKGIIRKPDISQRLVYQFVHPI
The method in brief:
as §1

The next test concerns the target T12, ETV3 (Homo sapiens, UniProt P41162-2 1-143).
T12 sequence: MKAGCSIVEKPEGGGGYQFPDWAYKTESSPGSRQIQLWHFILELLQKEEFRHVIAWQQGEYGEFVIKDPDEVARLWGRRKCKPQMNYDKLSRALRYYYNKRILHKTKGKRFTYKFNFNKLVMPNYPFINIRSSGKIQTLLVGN
The method in brief:
as §1

Results on two sequences are retold here after paper PMC7862700, “An all-to-all approach to the identification of sequence-specific readers for epigenetic DNA modifications on cytosine”.

ETV5, sequence (P41161 whole entry): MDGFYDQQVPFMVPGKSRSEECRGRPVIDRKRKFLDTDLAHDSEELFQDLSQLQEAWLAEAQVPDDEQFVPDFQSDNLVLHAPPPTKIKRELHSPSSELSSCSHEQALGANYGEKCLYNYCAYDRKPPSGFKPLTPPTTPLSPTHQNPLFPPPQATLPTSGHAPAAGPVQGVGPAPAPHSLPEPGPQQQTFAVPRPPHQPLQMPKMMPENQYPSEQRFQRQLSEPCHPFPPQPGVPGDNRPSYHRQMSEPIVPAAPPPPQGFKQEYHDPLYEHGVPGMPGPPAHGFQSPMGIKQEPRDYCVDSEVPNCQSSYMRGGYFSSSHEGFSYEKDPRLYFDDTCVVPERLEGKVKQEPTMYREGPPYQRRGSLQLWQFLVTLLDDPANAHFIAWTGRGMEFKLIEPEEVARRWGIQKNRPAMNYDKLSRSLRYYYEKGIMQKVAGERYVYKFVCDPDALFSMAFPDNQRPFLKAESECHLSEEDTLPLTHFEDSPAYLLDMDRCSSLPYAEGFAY
ETV1, sequence (P50549 whole entry): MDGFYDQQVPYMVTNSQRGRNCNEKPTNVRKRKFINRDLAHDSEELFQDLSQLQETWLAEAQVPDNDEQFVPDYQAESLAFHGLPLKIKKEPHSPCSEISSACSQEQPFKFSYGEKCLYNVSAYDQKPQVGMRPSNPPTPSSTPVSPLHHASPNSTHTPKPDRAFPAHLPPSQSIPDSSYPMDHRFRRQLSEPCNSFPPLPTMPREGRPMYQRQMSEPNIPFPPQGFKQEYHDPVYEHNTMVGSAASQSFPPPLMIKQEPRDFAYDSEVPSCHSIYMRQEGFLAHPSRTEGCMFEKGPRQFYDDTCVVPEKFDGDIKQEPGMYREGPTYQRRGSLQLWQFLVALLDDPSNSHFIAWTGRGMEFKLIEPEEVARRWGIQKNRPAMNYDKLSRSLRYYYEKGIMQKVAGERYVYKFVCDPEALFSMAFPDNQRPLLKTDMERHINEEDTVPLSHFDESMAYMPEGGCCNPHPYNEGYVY
SPIB, sequence (Q01892 whole entry): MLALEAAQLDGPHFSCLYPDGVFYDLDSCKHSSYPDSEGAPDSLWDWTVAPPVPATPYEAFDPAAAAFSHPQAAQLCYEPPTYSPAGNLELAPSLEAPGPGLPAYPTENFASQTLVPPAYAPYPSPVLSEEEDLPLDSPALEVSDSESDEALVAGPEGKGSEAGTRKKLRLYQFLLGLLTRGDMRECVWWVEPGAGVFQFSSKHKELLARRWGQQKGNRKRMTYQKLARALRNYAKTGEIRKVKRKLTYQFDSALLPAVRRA
ELF4, sequence (Q99607 whole entry): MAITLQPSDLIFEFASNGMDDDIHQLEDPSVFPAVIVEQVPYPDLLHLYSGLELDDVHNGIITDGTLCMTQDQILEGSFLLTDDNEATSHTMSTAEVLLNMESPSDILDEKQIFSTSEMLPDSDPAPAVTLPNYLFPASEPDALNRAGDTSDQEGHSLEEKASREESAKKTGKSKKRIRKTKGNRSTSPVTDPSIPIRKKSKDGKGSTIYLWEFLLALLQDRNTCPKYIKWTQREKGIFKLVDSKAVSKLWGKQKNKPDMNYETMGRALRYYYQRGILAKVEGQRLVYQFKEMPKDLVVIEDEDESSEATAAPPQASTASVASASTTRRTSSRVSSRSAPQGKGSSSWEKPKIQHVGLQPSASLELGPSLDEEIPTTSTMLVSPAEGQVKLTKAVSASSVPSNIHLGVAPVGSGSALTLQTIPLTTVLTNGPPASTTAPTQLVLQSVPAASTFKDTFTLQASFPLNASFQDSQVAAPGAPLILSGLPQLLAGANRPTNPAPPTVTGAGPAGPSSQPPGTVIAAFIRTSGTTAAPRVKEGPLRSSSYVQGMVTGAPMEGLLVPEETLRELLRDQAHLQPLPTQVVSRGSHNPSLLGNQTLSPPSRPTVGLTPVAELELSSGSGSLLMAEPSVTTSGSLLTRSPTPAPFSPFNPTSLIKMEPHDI

With AGCTCG, the binding signal with GABPA is 1.04 fold enrichment (6-mer frequency, TF over GST control); with ELK3, 1.04 fold enrichment (6-mer frequency, TF over GST control); with ETV5, 1.04 fold enrichment (6-mer frequency, TF over GST control); with ETV1 it was 1.01 fold enrichment (6-mer frequency, TF over GST control); with ERF, 1.08 fold enrichment (6-mer frequency, TF over GST control); in the test with ETS2, 1.01 fold enrichment (6-mer frequency, TF over GST control).

GTACTG: the binding signal with ELK1 was 1.02 fold enrichment (6-mer frequency, TF over GST control); with GABPA, 1.04 fold enrichment (6-mer frequency, TF over GST control); with ERG, 1.09 fold enrichment (6-mer frequency, TF over GST control); in the test with ELF1 it was 1.12 fold enrichment (6-mer frequency, TF over GST control); in the test with EHF, 1.06 fold enrichment (6-mer frequency, TF over GST control); with SPIB, 1 fold enrichment (6-mer frequency, TF over GST control). Also, the binding signal in the test with ELK3 was 1.08 fold enrichment (6-mer frequency, TF over GST control); with ETV5, 1.08 fold enrichment (6-mer frequency, TF over GST control); in the test with SPIC, 1.04 fold enrichment (6-mer frequency, TF over GST control); with ELF4 it was 1.05 fold enrichment (6-mer frequency, TF over GST control); with ELK4 it was 1.15 fold enrichment (6-mer frequency, TF over GST control); in the test with ELF3 it was 1 fold enrichment (6-mer frequency, TF over GST control). The binding signal was 1.02 fold enrichment (6-mer frequency, TF over GST control) with ETV1; 1.02 fold enrichment (6-mer frequency, TF over GST control) in the test with ERF; 1.03 fold enrichment (6-mer frequency, TF over GST control) with SPDEF; 1.11 fold enrichment (6-mer frequency, TF over GST control) in the test with ETV3.
